The supplement of paper PMC10849652
The full data set covers some 7,900 targets. This sample favours those with a hit. About 0.6% of all pairs of compound and target were hits. Unmarked numbers belong to inactive results.

Experiments:
Experiment in all cases: log2 fold change, soluble protein after heating vs DMSO (PISA); higher = thermal stabilisation; K562 cells, 10 uM, 30 min; active = over 0.2 and 3.5 SD of the protein, either way, in both replicates (recomputed)
[1] = compound: CS(=O)(=O)c1ccc(-c2cnc(N)c(C(=O)Nc3ccccc3)n2)cc1
How it was run: (§1)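 Soluble protein was defined as the supernatant after 21,000xg for 90 min. It came from K562 cells at 2×10^6 cells/mL given 10 μM compound for 30 min, heated in aliquots for 3 min across 48°C-58°C, pooled, and extracted in PBS with 0.5% NP-40 at 4°C, and was quantified by TMTpro 16plex LC-MS/MS with equalised channel sums. Thermal stability against control samples, from duplicates, is reported as log2 fold change.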

[2] = compound: C[C@@H](Oc1cc(-c2cnn(C3CCNCC3)c2)cnc1N)c1c(Cl)ccc(F)c1Cl [crizotinib]
How it was run: as §1

[3] = compound: C[C@@H]1COCCN1C2=NC(=NC(=C2)C3(CC3)S(=O)(=O)C)C4=C5C=CNC5=CC=C4
How it was run: as §1

[4] = compound: Cc1cc(Nc2cc(CN3CCOCC3)c3nc(C)c(Cc4ccc(Cl)cc4F)n3n2)n[nH]1 [gandotinib]
How it was run: as §1

[5] = compound: Cc1ccc(-n2nc(C(C)(C)C)cc2NC(=O)Nc2ccc(OCCN3CCOCC3)c3ccccc23)cc1 [doramapimod]
How it was run: as §1

[6] = compound: Cc1ccc(C(=O)N(CCCN)[C@@H](c2nc3cc(Cl)ccc3c(=O)n2Cc2ccccc2)C(C)C)cc1 [ispinesib]
How it was run: as §1

[7] = compound: Cc1ccc(NC(=O)c2ccc(CN3CC[C@H](N(C)C)C3)c(C(F)(F)F)c2)cc1Nc1nccc(-c2cncnc2)n1 [bafetinib]
How it was run: as §1

[8] = compound: Cc1cccc(CC(=O)N2CCc3c2ccc(-c2cn(C)c4ncnc(N)c24)c3F)n1
How it was run: as §1

[9] = compound: Cc1cn(-c2cc(NC(=O)c3ccc(C)c(Nc4nccc(-c5cccnc5)n4)c3)cc(C(F)(F)F)c2)cn1 [nilotinib]
How it was run: as §1

[10] = compound: Cc1nc(Nc2n[nH]c3c2CN(C(=O)N[C@H](CN(C)C)c2ccccc2)C3(C)C)c2sccc2n1
How it was run: as §1

[11] = compound: Cc1ncc(-c2ccnc(Nc3ccc(S(C)(=O)=O)cc3)n2)n1C(C)C
How it was run: as §1

[12] = compound: Cn1cc(-c2ccc3nnc(C(F)(F)c4ccc5ncccc5c4)n3n2)cn1
How it was run: as §1

[13] = compound: Cn1cncc1[C@@](N)(c1ccc(Cl)cc1)c1ccc2c(c1)c(-c1cccc(Cl)c1)cc(=O)n2C [tipifarnib]
How it was run: as §1

[14] = compound: FC(F)(F)c1ccc(/C=C/c2nc(COc3ccc(CCCCn4ccnn4)cc3)co2)cc1 [mubritinib]
How it was run: as §1

[15] = compound: C[C@H](C1=CC=C(C=C1)C(=O)NC2=C3C=CNC3=NC=C2)N
How it was run: as §1

[16] = compound: C[C@H](Nc1ncnc2nc[nH]c12)c1cc2cccc(Cl)c2c(=O)n1-c1ccccc1 [duvelisib]
How it was run: as §1

[17] = compound: Cc1cc(Nc2cc(N3CCN(C)CC3)nc(Sc3ccc(NC(=O)C4CC4)cc3)n2)n[nH]1 [tozasertib]
How it was run: as §1

[18] = compound: Cc1cc(SCc2sc(-c3ccc(C(F)(F)F)cc3)nc2C)ccc1OCC(=O)O
How it was run: as §1

[19] = compound: Cc1nc(Nc2ncc(C(=O)Nc3c(C)cccc3Cl)s2)cc(N2CCN(CCO)CC2)n1 [dasatinib]
How it was run: as §1

[20] = compound: Cn1cc(-c2ccc3c(c2)CCN3C(=O)Cc2cccc(C(F)(F)F)c2)c2c(N)ncnc21
How it was run: as §1

Sequence of UniProt P02749 (P02749 whole entry, looked up): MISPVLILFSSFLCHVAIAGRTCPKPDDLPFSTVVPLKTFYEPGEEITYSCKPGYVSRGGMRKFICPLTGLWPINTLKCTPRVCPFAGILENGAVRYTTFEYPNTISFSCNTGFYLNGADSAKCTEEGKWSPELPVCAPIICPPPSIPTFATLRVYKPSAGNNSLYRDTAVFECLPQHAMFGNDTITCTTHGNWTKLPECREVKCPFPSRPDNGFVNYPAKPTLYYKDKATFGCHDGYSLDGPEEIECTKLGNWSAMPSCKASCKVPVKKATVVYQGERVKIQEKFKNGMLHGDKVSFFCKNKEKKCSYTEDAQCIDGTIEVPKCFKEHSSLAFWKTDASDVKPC
Sequence of UniProt P55196 (P55196 whole entry, looked up): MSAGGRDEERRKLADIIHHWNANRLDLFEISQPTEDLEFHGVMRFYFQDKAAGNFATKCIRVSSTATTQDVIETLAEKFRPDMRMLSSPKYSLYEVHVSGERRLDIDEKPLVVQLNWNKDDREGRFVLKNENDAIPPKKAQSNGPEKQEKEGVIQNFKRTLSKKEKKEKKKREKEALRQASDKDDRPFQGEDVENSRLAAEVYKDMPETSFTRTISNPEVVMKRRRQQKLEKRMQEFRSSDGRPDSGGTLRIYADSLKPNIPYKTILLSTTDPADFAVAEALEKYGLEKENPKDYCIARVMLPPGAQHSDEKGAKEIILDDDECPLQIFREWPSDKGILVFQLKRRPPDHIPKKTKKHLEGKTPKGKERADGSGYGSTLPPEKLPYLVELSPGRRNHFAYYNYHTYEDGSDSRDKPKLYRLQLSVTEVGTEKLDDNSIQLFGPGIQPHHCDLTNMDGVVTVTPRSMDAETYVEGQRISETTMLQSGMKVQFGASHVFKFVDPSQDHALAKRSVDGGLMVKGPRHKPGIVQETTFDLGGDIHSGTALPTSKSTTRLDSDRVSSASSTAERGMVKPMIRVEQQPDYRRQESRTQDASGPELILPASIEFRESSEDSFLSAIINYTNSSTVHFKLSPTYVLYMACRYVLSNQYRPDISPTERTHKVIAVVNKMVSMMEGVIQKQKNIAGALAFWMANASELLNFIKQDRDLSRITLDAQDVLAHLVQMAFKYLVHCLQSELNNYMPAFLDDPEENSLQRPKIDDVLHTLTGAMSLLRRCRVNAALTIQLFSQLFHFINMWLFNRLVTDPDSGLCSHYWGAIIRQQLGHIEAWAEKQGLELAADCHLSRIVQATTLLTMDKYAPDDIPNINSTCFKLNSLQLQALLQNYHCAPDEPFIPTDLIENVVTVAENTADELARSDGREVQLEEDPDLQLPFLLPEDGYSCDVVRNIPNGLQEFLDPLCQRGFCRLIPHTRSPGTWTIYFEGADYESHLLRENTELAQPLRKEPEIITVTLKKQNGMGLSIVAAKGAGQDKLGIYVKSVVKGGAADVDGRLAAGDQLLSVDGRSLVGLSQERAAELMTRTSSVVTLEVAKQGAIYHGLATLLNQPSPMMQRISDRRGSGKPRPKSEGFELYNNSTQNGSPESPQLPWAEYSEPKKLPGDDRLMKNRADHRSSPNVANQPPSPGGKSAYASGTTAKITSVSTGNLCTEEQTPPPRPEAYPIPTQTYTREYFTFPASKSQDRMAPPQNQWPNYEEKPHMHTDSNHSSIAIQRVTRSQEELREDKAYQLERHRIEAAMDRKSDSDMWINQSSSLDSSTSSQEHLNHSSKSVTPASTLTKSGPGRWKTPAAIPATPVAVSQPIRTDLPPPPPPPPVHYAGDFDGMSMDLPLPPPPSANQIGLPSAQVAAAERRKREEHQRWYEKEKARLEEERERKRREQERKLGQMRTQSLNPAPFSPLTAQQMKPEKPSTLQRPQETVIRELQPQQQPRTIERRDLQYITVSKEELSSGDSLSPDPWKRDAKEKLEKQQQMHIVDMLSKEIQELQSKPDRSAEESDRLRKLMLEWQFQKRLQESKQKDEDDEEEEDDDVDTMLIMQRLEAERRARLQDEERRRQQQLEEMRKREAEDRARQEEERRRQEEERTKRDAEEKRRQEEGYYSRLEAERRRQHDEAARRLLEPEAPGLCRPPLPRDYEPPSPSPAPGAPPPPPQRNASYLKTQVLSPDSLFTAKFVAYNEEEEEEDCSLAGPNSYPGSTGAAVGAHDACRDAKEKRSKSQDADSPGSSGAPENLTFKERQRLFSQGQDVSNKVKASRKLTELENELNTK
Sequence of UniProt Q9NXW9 (Q9NXW9 whole entry, looked up): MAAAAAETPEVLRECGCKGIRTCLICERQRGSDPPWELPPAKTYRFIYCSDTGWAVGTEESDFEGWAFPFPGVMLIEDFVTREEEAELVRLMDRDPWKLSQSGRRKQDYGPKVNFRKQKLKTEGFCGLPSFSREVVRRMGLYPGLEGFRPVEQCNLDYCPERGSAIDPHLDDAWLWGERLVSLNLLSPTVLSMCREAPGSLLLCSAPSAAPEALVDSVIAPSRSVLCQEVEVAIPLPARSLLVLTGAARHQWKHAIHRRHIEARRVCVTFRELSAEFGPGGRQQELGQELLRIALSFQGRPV
Sequence of UniProt P17544 (P17544 whole entry, looked up): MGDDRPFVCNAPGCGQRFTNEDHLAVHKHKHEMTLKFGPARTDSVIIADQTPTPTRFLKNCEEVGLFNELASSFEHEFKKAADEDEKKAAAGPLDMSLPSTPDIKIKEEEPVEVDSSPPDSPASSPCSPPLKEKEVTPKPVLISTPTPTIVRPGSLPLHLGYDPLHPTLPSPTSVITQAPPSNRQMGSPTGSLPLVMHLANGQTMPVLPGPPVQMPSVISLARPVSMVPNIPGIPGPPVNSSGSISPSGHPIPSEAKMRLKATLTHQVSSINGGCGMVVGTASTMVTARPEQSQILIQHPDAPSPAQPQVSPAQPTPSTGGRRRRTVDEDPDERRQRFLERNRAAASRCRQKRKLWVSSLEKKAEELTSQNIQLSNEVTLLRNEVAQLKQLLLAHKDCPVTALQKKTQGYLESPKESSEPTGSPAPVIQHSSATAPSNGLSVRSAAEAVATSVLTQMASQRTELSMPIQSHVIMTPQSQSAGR
Sequence of UniProt Q96BI3 (Q96BI3 whole entry, looked up): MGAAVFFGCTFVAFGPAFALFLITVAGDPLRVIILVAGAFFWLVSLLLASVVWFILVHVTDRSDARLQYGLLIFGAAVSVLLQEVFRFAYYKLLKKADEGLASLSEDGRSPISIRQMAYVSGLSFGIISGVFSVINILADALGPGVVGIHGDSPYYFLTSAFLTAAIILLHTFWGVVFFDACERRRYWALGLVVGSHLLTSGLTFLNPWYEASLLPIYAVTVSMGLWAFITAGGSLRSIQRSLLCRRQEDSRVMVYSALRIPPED
Sequence of UniProt Q99758 (Q99758 whole entry, looked up): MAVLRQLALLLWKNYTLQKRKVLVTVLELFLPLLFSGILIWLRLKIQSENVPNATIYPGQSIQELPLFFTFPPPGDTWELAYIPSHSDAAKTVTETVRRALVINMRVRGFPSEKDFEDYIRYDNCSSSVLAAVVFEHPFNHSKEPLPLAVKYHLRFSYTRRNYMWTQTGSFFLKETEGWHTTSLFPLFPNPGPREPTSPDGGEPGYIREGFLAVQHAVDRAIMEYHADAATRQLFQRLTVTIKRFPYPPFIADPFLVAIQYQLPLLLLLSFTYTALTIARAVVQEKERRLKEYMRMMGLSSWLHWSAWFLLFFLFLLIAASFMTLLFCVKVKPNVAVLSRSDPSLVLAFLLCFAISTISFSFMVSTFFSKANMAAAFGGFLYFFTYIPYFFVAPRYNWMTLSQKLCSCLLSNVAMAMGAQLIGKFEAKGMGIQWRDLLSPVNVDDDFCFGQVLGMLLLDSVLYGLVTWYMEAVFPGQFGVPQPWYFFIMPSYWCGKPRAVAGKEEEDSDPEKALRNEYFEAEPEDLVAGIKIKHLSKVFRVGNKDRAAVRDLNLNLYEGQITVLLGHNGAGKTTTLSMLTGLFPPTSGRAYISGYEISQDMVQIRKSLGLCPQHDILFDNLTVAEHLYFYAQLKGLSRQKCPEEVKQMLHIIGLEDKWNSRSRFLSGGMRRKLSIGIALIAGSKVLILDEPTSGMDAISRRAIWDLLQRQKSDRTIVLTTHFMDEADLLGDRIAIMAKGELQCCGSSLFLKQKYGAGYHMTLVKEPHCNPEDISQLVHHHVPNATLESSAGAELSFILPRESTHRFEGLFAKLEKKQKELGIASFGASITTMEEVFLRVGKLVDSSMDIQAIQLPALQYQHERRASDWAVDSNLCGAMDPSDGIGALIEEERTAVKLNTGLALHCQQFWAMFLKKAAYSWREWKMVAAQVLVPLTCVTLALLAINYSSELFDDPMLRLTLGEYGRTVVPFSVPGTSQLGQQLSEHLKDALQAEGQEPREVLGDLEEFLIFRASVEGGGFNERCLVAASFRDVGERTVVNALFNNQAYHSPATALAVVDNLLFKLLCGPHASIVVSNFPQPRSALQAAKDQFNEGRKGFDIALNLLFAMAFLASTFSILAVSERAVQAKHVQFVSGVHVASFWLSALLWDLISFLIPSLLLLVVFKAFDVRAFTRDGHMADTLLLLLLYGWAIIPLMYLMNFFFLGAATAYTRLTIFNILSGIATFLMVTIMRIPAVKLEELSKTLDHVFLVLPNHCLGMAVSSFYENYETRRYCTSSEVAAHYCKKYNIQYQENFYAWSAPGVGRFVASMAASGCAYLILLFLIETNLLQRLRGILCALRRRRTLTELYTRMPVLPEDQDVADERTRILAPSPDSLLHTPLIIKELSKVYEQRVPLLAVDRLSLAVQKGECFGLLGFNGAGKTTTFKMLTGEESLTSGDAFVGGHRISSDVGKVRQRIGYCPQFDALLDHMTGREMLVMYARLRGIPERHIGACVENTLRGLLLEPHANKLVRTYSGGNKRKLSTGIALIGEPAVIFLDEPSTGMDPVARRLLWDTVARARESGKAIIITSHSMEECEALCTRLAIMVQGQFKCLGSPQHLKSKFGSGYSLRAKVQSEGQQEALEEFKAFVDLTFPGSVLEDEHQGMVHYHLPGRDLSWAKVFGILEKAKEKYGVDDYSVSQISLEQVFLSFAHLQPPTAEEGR

Row | Target | log2 fold change [1] | log2 fold change [2] | log2 fold change [3] | log2 fold change [4] | log2 fold change [5] | log2 fold change [6] | log2 fold change [7] | log2 fold change [8] | log2 fold change [9] | log2 fold change [10] | log2 fold change [11] | log2 fold change [12] | log2 fold change [13] | log2 fold change [14] | log2 fold change [15] | log2 fold change [16] | log2 fold change [17] | log2 fold change [18] | log2 fold change [19] | log2 fold change [20]
1 | ASB6 (UniProt Q9NWX5) | 0.019 | 0.013 | -0.025 | 0.109 | 0.037 | -0.143 | -0.039 | 0.014 | -0.066 | -0.279 | -0.07 | -0.034 | -0.02 | 0.037 | – | – | – | – | – | –
2 | ADAMTS5 (UniProt Q9UNA0) | 0.077 | 0.084 | – | 0.178 | 0.052 | -0.035 | -0.103 | -0.066 | 0.022 | 0.052 | -0.079 | 0.063 | – | 0.154 | -0.08 | 0.111 | -0.093 | -0.136 | 0.033 | 0.088
3 | ATF7 isoform 6 (UniProt P17544) | -0.131 | 0.061 | 0.02 | – | 0.158 | 0.223 | 0.02 | – | -0.026 | -0.081 | -0.019 | -0.266 | 0 | 0.018 | -0.088 | -0.093 | -0.032 | -0.054 | 0.504 (active) | 0.055
4 | APH1A (UniProt Q96BI3) | 0.048 | -0.151 | – | -0.075 | 0.073 | – | 0.132 | -0.06 | -0.037 | -0.04 | 0.028 | – | -0.06 | 0.05 | 0.021 | 0.035 | 0.015 | -0.036 | -0.039 | 0.036
5 | ABCA3 (UniProt Q99758) | 0.111 | -0.361 (active) | 0.174 | 0.036 | 0.031 | -0.502 (active) | 0.164 | -0.053 | – | – | – | 0.019 | 0.058 | – | 0.073 | 0.035 | 0.005 | 0.014 | -0.027 | -0.022
6 | APOBEC3G (UniProt Q9HC16) | -0.065 | 0.059 | -0.165 | – | 0.023 | -0.01 | -0.016 | – | 0.028 | 0.079 | 0.028 | -0.042 | -0.012 | 0.03 | – | -0.189 | 0.013 | 0.102 | 0.075 | –
7 | ADPRH (UniProt P54922) | 0.123 | 0.056 | 0.201 | 0.157 | -0.071 | -0.002 | 0.082 | -0.29 | 0.141 | 0.026 | -0.161 | 0.038 | -0.005 | 0.015 | – | – | -0.033 | – | – | –
8 | BID isoform 2 (UniProt P55957) | 0.047 | 0.087 | 0.409 (active) | -0.012 | -0.013 | 0.022 | -0.035 | -0.071 | 0.019 | -0.006 | 0.005 | 0.007 | -0.079 | 0.044 | -0.019 | 0.049 | -0.012 | -0.003 | 0.018 | 0.038
9 | BRD3 (UniProt Q15059) | 0.117 | 0.109 | – | -0.081 | -0.083 | -0.03 | -0.152 | -0.002 | -0.088 | -0.031 | -0.138 | 0.086 | -0.126 | 0.047 | -0.02 | 0.193 | -0.027 | -0.037 | -0.319 | -0.05
10 | BAD (UniProt Q92934) | 0.171 | 0.076 | 0.076 | 0.018 | 0.003 | 0.025 | -0.151 | -0.046 | 0.034 | 0.009 | -0.069 | 0.076 | -0.005 | -0.046 | -0.036 | 0.081 | – | -0.033 | 0.092 | 0.077
11 | AFDN isoform 1 (UniProt P55196) | 0.004 | 0.088 | 0.371 | 0.183 | 0.116 | 0.11 | -0.053 | -0.077 | – | – | – | 0.07 | – | 0.031 | 0.111 | 0.054 | – | 0.068 | -0.152 | -0.027
12 | BRD2 isoform 2 (UniProt P25440) | 0.618 | 0.006 | – | -0.089 | 0.064 | – | 0.136 | 0.476 | – | – | – | – | -0.171 | – | -0.065 | 0.295 | 0.168 | -0.083 | -0.32 | 0.11
13 | ATP7B (UniProt P35670) | -0.009 | -0.005 | 0.03 | -0.141 | 0.137 | -0.015 | -0.009 | -0.032 | 0.006 | -0.017 | 0.087 | 0.001 | 0.019 | -0.079 | 0.065 | 0.092 | 0.033 | -0.014 | -0.153 | 0.015
14 | ANK2 (UniProt Q01484) | 0.066 | 0.062 | – | -0.092 | 0.055 | -0.188 | -0.281 | -0.034 | -0.265 | 0.041 | -0.042 | 0.01 | 0.034 | -0.141 | -0.005 | 0.21 | 0.011 | 0.089 | -0.277 | 0.012
15 | BLVRB (UniProt P30043) | 0.04 | -0.006 | 0.036 | -0.085 | -0.027 | -0.012 | 0.014 | 0.05 | 0.021 | -0.109 | 0.029 | 0.074 | -0.021 | -0.097 | -0.081 | 0.016 | -0.011 | 0.002 | -0.064 | 0.032
16 | ABCA4 (UniProt P78363) | 0.286 | 0.035 | 0.036 | 0.452 | 0.004 | -0.119 | -0.025 | -0.149 | 0.106 | 0.095 | 0.045 | -0.071 | – | 0.154 | 0.019 | – | -0.055 | – | – | 0.016
17 | ALKBH4 (UniProt Q9NXW9) | 0.082 | -0.033 | 0.172 | -0.084 | 0.037 | -0.109 | 0.038 | 0.087 | – | – | – | 0.017 | -0.001 | -0.122 | 0.029 | -0.068 | 0.024 | 0.12 | 0 | -0.022
18 | APOH (UniProt P02749) | -0.22 | -0.179 | – | -0.747 | -0.108 | -0.595 | -1.07 (active) | 0.083 | 0 | 0.031 | 0.392 | -0.167 | 0.085 | -0.346 | -0.071 | -0.017 | -0.125 | 0.458 | -0.281 | 0.145
